Screening results from PubChem.
Most compounds without a hit are left out; they make up all but 1.5% or so of the library.
IDE cell activ = human IDE activators in live cells, primary screen, fluorescence polarization, HEK cells, FAbeta-B substrate; hit rate 0.073% among 340,000; activation, % at 5.96 µM; FAbeta-B cleavage; 0% vehicle, 100% cell-free pure enzyme wells; Insulin-degrading enzyme (Homo sapiens), P14735;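 active = activation above the mean of all tested compounds plus 3 SD, set per screening campaign, cut at about 17% in these data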
Target sequence (P14735 whole entry, looked up): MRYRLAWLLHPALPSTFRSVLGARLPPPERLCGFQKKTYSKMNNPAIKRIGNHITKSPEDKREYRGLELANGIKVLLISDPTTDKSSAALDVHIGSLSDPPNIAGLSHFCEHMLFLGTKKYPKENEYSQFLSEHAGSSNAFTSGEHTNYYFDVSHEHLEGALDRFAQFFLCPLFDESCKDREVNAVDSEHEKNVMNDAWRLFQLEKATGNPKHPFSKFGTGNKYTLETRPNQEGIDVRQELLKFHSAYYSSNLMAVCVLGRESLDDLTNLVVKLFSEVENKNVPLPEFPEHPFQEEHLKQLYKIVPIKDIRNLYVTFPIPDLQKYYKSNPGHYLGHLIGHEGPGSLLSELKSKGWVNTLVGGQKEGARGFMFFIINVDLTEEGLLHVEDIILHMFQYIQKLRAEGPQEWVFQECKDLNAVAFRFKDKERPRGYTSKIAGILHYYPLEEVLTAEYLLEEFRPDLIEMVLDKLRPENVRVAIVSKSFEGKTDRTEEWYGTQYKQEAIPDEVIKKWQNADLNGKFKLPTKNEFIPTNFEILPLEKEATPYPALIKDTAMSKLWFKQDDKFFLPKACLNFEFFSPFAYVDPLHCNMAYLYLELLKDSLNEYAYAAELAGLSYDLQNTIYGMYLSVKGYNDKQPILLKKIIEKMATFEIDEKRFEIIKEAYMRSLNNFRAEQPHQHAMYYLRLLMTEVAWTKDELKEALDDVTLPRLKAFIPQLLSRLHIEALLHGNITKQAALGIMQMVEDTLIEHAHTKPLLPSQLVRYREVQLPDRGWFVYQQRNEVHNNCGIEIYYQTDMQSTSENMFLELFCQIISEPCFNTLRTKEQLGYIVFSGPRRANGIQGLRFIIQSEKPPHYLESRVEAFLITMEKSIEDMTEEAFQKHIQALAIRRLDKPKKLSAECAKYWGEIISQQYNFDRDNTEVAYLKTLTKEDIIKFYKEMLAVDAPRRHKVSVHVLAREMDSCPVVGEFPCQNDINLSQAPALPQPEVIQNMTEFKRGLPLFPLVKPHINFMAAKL
CRFR2-BP ag = agonists of CRF-BP/CRF-R2 complex, primary screen, cell-based, HEK293, calcium dye fluorescence, uHTS; hit rate 0.46% among 350,000; CRF-binding protein / CRF receptor 2 complex (human); calcium dye fluorescence (FLIPR); percent of saturating CRF peptide response; activation, % at 13.2 µM;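 active = activation of at least 50%, plus an integration ratio under a set limit after plate pattern correction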
CRFBP-R2 block = antagonists of CRF-BP/CRF-R2 complex, primary screen, cell-based, HEK293, calcium dye fluorescence, uHTS; CRF-induced calcium fluorescence; inhibition, % at 11.8 µM; hit rate 0.59% among 350,000; AID 588475, 2011;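 active = inhibition of the ligand-induced calcium signal above about 50% at the single tested concentration, limit read from the data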
IDE inh = human IDE inhibitors in live cells, primary screen, fluorescence polarization, HEK cells, FAbetaB substrate. AID 434962, 2010. FAbetaB cleavage. hit rate 0.41% among 320,000. inhibition, % at 5.59 µM. Insulin-degrading enzyme (Homo sapiens), P14735;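 active = percent inhibition above the average of all tested compounds plus 3 SD, set per screening campaign, cut at about 16% in these data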;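 also: IDE supplied by intact live HEK cells; FP after avidin binding of uncleaved biotin substrate so inhibition keeps polarization high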
cardiac RTF act = cardiac RTF calcium sensitivity activators, primary screen, biochemical, IANBD-TnC fluorescence, EC20 calcium. Troponin I, cardiac muscle (Homo sapiens) + Troponin T, cardiac muscle (Homo sapiens) + …. IANBD-labeled TnC RTF fluorescence at EC20 calcium; 0% EC20 calcium, 100% full calcium. activation, % at 7.2 µM. hit rate 0.24% among 340,000. AID 493008, 2010;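 active = activation above the mean over all tested compounds plus 3 SD, cut at about 30% in these data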;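 also: rise in fluorescence read as greater calcium sensitivity of cardiac thin filaments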
RTF Ca sens inh = cardiac RTF calcium sensitivity inhibitors, primary screen, biochemical, IANBD-TnC fluorescence, EC70 calcium | Troponin I, cardiac muscle (Homo sapiens) + Troponin T, cardiac muscle (Homo sapiens) + … | IANBD-labeled cardiac RTF, Ca2+ fluorescence | inhibition, % at 7.15 µM | hit rate 0.12% among 340,000;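 active = inhibition above the mean inhibition of all tested compounds plus 3 SD, cut at about 17% in these data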;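 also: assay run at fixed EC70 calcium of 1.6 mM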
IDE cell inh cf = human IDE inhibitors in live cells, confirmation, fluorescence polarization, HEK cells, FAbetaB substrate. shares compounds with IDE inh. FAbetaB cleavage. inhibition, % at 5.59 µM. hit rate 51% among 1,200. AID 435028, 2010;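 active = mean inhibition across triplicate wells above the cutoff set by the earlier primary insulin-degrading enzyme screen, cut at about 16% in these data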
HEK cytotox = cytotoxicity in HEK cells, cytotoxicity control for IDE inhibitor project, cell-based, luminescence; shares compounds with IDE inh; HEK293 cytotoxicity, ATP luminescence; inhibition, % at 5.59 µM; hit rate 28% among 1,200; AID 449730, 2010; in the data active = inhibition above about 22%
IDE FP artifact = fluorescent or optically active artefacts, dose response, artefact control for IDE inhibitor project, biochemical, fluorescence polarization; shares compounds with IDE inh; FP counterscreen for fluorescent artifacts, IDE probe project; IC50, µM; 30 tested, under 10 active; call rule not given here
Hits are given with their value; - = inactive; . = not tested or not shown.

SMILES	IDE cell activ	CRFR2-BP ag	CRFBP-R2 block	IDE inh	cardiac RTF act	RTF Ca sens inh	IDE cell inh cf	HEK cytotox	others
COc1cccc2c1C(=O)C=C(C)C2=O	-	-	-	34	-	-	72	34
N#Cc1ccc(C(=O)Nc2ccc3ccccc3c2)cc1	-	-	-	-	-	-	.	.
COc1cc(/C=C/c2nc3ccccc3c(=O)[nH]2)cc(Br)c1O	-	-	-	44	-	-	143	-
Cc1[nH]nc2c1C(c1ccsc1C)C(C#N)=C(N)O2 (stereo unspecified)	-	-	-	-	-	-	.	.
CCOC(=O)C1CCCN(C(=O)c2cc(CN3C(=O)c4ccccc4C3=O)ccc2OC)C1 (stereo unspecified)	-	-	-	-	-	-	.	.
CCN(CC)S(=O)(=O)c1ccc(C(=O)NCCOC(=O)c2ccc(F)cc2F)cc1	-	-	-	-	-	-	.	.
Cc1ccc2nc(/C(C#N)=C/c3ccc(-c4ccccc4C(=O)O)o3)[nH]c2c1	-	65	-	85	-	-	115	-
CCC(=O)NC(c1cccs1)c1cc(Cl)c2ccccc2c1O (stereo unspecified)	-	-	-	17	-	-	-	-
CCOC(=O)C1CCCN(C2=NC(=O)/C(=C/c3ccc(N(C)C)cc3)S2)C1 (stereo unspecified)	-	69	-	52	65	-	43	-
Cc1ocnc1C(=O)Nc1ccc(Cl)cc1	-	-	-	-	-	-	.	.
CCOc1c(Cl)cc(CNc2ccc(S(N)(=O)=O)cc2)cc1OC	-	-	-	-	-	-	.	.
O=C(Nc1ccc2nc(-c3cccs3)[nH]c2c1)c1cccs1	-	-	-	21	-	-	-	22
Cc1cccc(Cl)c1NC(=O)N1CCN(c2ccnc3cc(Cl)ccc23)CC1	-	-	-	24	-	-	-	-
CC(=O)OCc1c(F)c(F)c(-n2nc(C)cc2C)c(F)c1F	-	-	-	-	-	-	.	.
NC(N)=N/N=C/c1cc([N+](=O)[O-])ccc1O	-	-	-	-	-	-	.	.
CN(C)c1ccc(/C=C2\SC(=O)N(CCc3nnc(N)s3)C2=O)cc1	-	-	-	30	-	-	22	-
O=C(O)c1cccc(-c2ccc(/C=N/Nc3ccc([N+](=O)[O-])cc3)o2)c1	-	166	-	18	-	-	22	-
Cc1ccc(N2CCN(C3=NC(=O)/C(=C\c4cn[nH]c4-c4ccccc4)S3)CC2)cc1	-	-	-	31	-	-	-	26
Cc1ccc(CNC(=O)c2cc(S(=O)(=O)N3CCCCC3)ccc2N2CCOCC2)cc1	-	-	-	-	-	-	.	.
CNC(=S)N1CCc2cc(OC)c(OC)cc2C1COc1ccc(OC)cc1 (stereo unspecified)	-	-	-	-	-	-	.	.
Cc1ccccc1-n1c(O)c(/C=C/C=Nc2ccccc2)c(=O)[nH]c1=O	-	81	-	66	124	-	85	-
Cc1ccc(-c2nc3ccccc3[nH]2)cc1NC(=S)NC(=O)c1ccccc1Br	-	-	-	18	-	-	-	31
Cc1cccc(C(=O)N/C(=C\c2ccco2)C(=O)N2CCCC2)c1	-	-	-	-	-	-	.	.
Cc1ccc(/C=C/c2ccc(N(C)C)cc2)[n+](C)c1	-	-	-	18	39	-	25	91
CCn1cnc2cc(NCc3ccc(C)cc3)ccc21	-	-	-	-	-	-	.	.
SMILES	IDE cell activ	CRFR2-BP ag	CRFBP-R2 block	IDE inh	cardiac RTF act	RTF Ca sens inh	IDE cell inh cf	HEK cytotox	others
COc1cccc(C(=O)N2CCN(C(=O)C3COc4ccccc4O3)CC2)c1 (stereo unspecified)	-	-	-	-	-	-	.	.
Cc1ccc(F)cc1NC(=O)N1CCN(c2ccnc3cc(Cl)ccc23)CC1	-	-	-	-	-	-	.	.
CCOC(=O)C1=C(C)OC(=Cc2ccccc2)C1=O	.	-	-	.	.	.	.	.
CC12COC3(C(=O)Nc4ccc5ccccc5c4)CC1CCC32C (stereo unspecified)	-	-	-	-	-	-	.	.
COc1ccc2c(Cl)c(C(=O)N/N=C3\CCCC(=O)C3)sc2c1	-	79	-	22	41	-	31	-
Cc1ccc(S(=O)(=O)N2CCOCC2)cc1C(=O)Nc1ccncc1	-	-	-	-	-	-	.	.
CC(C)CSc1oc(-c2ccco2)nc1S(=O)(=O)c1ccccc1	-	-	-	-	-	-	.	.
Cc1ccc(O)c(C(=O)c2cnn(C(=O)COc3ccccc3C#N)c2)c1	.	.	.	-	.	.	.	.
O=C(Cc1cccs1)N1CCN(S(=O)(=O)c2ccc(F)c(F)c2)CC1	-	-	-	-	-	-	.	.
COc1ccc(CCNC(=O)c2ccc(Cl)c(S(=O)(=O)N(C)c3ccccc3)c2)cc1	-	-	-	18	-	-	-	34
COc1ccc(C2Nc3cc(OC)ccc3-n3cccc32)cc1 (stereo unspecified)	-	-	-	-	-	-	.	.
COc1ccc2c(Cl)c(C(=O)N/N=C/c3ccc4c(c3)OCO4)sc2c1	-	-	-	-	-	-	.	.
CC(C)NS(=O)(=O)c1ccc(NC(=S)NC(=O)c2ccc(-c3ccccc3)cc2)cc1	-	-	-	39	-	-	25	37
COc1ccc(C(=O)c2sc3nc(-c4ccccc4)ccc3c2N)cc1	-	83	-	21	-	-	19	-
Cc1ccc(C)c(OCCC(=O)Nc2ccc(S(=O)(=O)N3CCCC3)cc2)c1	-	-	-	-	-	-	.	.
Cc1ccc(NC(=O)Nc2ccnc(-c3cccnc3)n2)cc1	-	-	-	18	-	-	-	44
Cc1cc(C)c[n+](C(C)C(=O)c2ccc(-c3ccccc3)cc2)c1 (stereo unspecified)	-	-	-	17	-	-	-	71
C=CCN(C(=O)COC(=O)c1cc[n+]([O-])cc1)c1nc(-c2ccccc2)cs1	-	-	-	35	-	-	34	-
